Experimental findings from PubChem BioAssay AID686978 (National Center for Advancing Translational Sciences (NCATS), 2013) are described below.

The whole screen tested about 420,000 compounds, of which about 64,000 (15%) were called active. Inconclusive results (about 27%) are left out. The list is a sample of the results. Unmarked numbers belong to inactive results. The call rests on the fitted dose curve; in most records, active means well fitted inhibition curve with a large enough effect; inconclusive means small, poorly fitted or top-dose-only effect; inactive means flat fitted curve, though single readings scatter.
On the % scale 0 is the no-effect control and ±100 the full control effect; potency means the concentration at half of the fitted maximal effect.

The assay can be described thus: qHTS for Inhibitors of human tyrosyl-DNA phosphodiesterase 1 (TDP1): qHTS in cells in absence of CPT. Further: nearly all actives have a fitted effect of over 55% in size. The conditions noted are these: DT40 Tdp1-/- hTDP1 cells, no CPT, ATP luminescence, 48 h; activity change, negative = growth inhibition: at 46.2 µM (top of the series). The procedure, abridged:
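Compound effects on proliferation are scored in DT40 Tdp1-/-;hTDP1 cells in the absence of CPT. ATP levels (CellTiter-Glo luminescence) are recorded after a ≥48 hr, 37 °C incubation.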
For orientation: qHTS replaces the single test concentration by a dilution series.
Regarding `Cc1sc2nc(COC(=O)C(NC(=O)c3ccc(Cl)cc3Cl)C(C)C)[nH]c(=O)c2c1C` (stereo unspecified), the “activity change, negative = growth inhibition” value was -16.1%.
Same read-out and setting: under `Cc1ccc(CN(C)Cc2cc(=O)oc3cc(C)c(Cl)cc23)cc1` stands 0.563%.
Same read-out and setting: under `CCN1CCN(C(C(=O)NC2CCCC2)c2cc3c(cc2[N+](=O)[O-])OCO3)CC1` (stereo unspecified) stands 6.31%.
`Cc1cccc(C(=O)NC(=S)N2CCN(c3ccc([N+](=O)[O-])cc3)CC2)c1`: the Potency is 16.4 µM (active).
For `CCOc1ccc2c(=O)c(-c3ccc4c(c3)OCCCO4)c(C)oc2c1`, the Potency was 13 µM (active).
Turning to `O=C(CCCn1c(=O)[nH]c2cc(Cl)ccc2c1=O)NCCN1CCN(c2ccccc2)CC1`, the Potency was 23.1 µM (active).
In the case of `COc1ccc(CCNC(=O)CCCn2c(=O)c3ccccc3n(Cc3ccc(F)cc3Cl)c2=O)cc1OC`, the “activity change, negative = growth inhibition” value is -1.95%.
On the same count and under the same terms, under `NC(=O)CSc1c[nH]c2ccccc12` stands -5.76%.
For `Cn1cncc1COC(=O)c1ccc(Cl)cc1`, the “activity change, negative = growth inhibition” value is -6.89%.
Same read-out and setting: under `COc1cc(OC)c(S(=O)(=O)Nc2ccccc2C(=O)O)cc1S(=O)(=O)Nc1ccccc1C(=O)O` stands 18.3%.
Turning to `Cc1cc(OCCCCOc2ccc(C#N)cc2)ccc1[N+](=O)[O-]`, the Potency was 8.2 µM (active).
In the case of `COc1ccc(CN2CCC3(CCC(CNC(=O)c4ccco4)O3)CC2)cc1OC` (stereo unspecified), the “activity change, negative = growth inhibition” value was -20%.
Same read-out and setting: the result for `O=C(C1CCCO1)N(Cc1ccccc1)c1ccccc1` (stereo unspecified) reads -1.91%; that for `COc1cccc(CNC(=O)CN2C(=O)CCc3cc(S(=O)(=O)N4CCOCC4)ccc32)c1`, -0.508%; that for `CC(=O)OCCOCn1cnn2c(=O)c(Br)c(C)nc12`, 7.7%.
For the compound `CC(NC(=O)C(=O)N/N=C/c1ccc(Cl)cc1)c1ccccc1` (stereo unspecified), the “activity change, negative = growth inhibition” value is -10.3%.
On the same count and under the same terms, under `COc1ccc(C(=O)OC(C)C(=O)NC2CCCC2)cc1S(=O)(=O)N1CCOCC1` (stereo unspecified) stands 13.3%; under `COc1ccccc1CNC(=O)CS(=O)(=O)c1cccc2nsnc12`, 3.54%.
Still for that read-out and setting: under `CCOc1ccc(C(=O)Nc2nccs2)cc1[N+](=O)[O-]` stands 0.0318%; under `O=c1c(-c2cc(F)cc(F)c2)nc2cnc(Oc3ccccc3)nc2n1C[C@H]1CCCO1`, -3.79%; under `C/C(=N/NC(=O)CN1CCN(S(=O)(=O)c2ccc(Br)cc2)CC1)c1ccncc1`, -17.6%.
`COc1ccc(/C=C2\SC(=S)N(CCCC(=O)NC3CCCC3)C2=O)cc1OC`: the Potency was 16.4 µM (active).
On to `CCc1c(C)c2ccc(OC3CCCCC3=O)cc2oc1=O` (stereo unspecified), for which the “activity change, negative = growth inhibition” value is 10.1%.
`CCCCc1nnc(NC(=O)CS(=O)(=O)Cc2ccccc2)s1`: the “activity change, negative = growth inhibition” value was -15.5%.
Same read-out and setting: under `Nc1nnnn1CC(=O)N/N=C/c1ccc(-c2cccc(Cl)c2)o1` stands -20.2%; under `CCOC(=O)c1sc2nc(C)nc(Nc3ccc(OC)c(OC)c3)c2c1C`, -6.11%.
